Assay outcomes from PubChem BioAssay.
Compounds with a hit are over-represented: about 6.2% of the library has one in this group of screens.
FMDV antiviral = High Throughput Screening for Foot and Mouth Disease Virus Antivirals | FMDV antiviral cell-based qHTS | Potency, µM (doses to about 57.9 µM), most hits filed as inhibitors | 410,000 tested, 1.2% active | AID 1159524, 2015; calls by dose curve; tested in HEK293T cells; note: read-out not given here; nearly all actives have a fitted effect of over 45% in size
Lassa entry inh = qHTS for Inhibitors of binding or entry into cells for Lassa Virus. Lassa virus pseudotype entry inhibition, cell reporter. Potency, µM (series often up to 37.9 µM), hits mostly inhibitors. 300,000 tested, 1.2% active. AID 540256, 2011; calls by dose curve; tested in HEK293 cells; note: nearly all actives have a fitted effect of over 50% in size
Marburg entry inh = qHTS for inhibitors of binding or entry into cells for Marburg Virus; Marburg virus pseudotyped entry inhibition, cell reporter; 300,000 tested, 1.8% active; Potency, µM (series often up to 37.8 µM), actives largely listed as inhibitors; calls by dose curve; tested in HEK293 cells
HCMV antiviral = qHTS Assay for inhibitors of the human cytomegalovirus (HCMV); 410,000 tested, 4.5% active; activity change, negative = inhibition, % at 57.5 µM; HFF cells, HCMV-luciferase reporter, 72 h; active compounds read low; in the data active = activity change below about -60%; inconclusive = no clear call, values can overlap the other calls; inactive = above about -39%
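Two-dose cell screen: HFF monolayers treated with compounds and infected with luciferase-expressing HCMV at 1 PFU/cell, 72 h at 37C, then lysed for luciferase measurement.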
Of the large screens only hits and unclear results are named; the others gave an inactive call.

COc1cc(/C=C/C(=O)C2C(=O)C=C(C)OC2=O)cc(OC)c1O (configuration not stated)	FMDV antiviral 18µM, HCMV antiviral -90
Cc1ccc(/C(N)=N/OC(=O)c2ccco2)cc1	Lassa entry inh inconclusive, Marburg entry inh inconclusive
CCCCNC(=O)c1nc2cc(C)c(C)cc2nc1-c1cccc(Br)c1	HCMV antiviral -94 (no result: FMDV antiviral, Lassa entry inh, Marburg entry inh)
Cc1ccc2oc(=O)c3cc(C(=O)N(Cc4ccccc4)C(C)C)sc3c2c1	Lassa entry inh inconclusive, HCMV antiviral -105
Cc1nnc(SCc2nnc(-c3ccccc3)o2)n(N)c1=O	none
Cn1nccc1C(=O)N1CCN(C23CC4CC(CC(C4)C2)C3)CC1	none
COC(=O)C1=C(C)N(Cc2cccc(C(F)(F)F)c2)C(=NCc2ccc(C(F)(F)F)cc2)NC1c1ccc(C(F)(F)F)cc1 (configuration not stated)	HCMV antiviral -100.7 (no result: FMDV antiviral, Lassa entry inh, Marburg entry inh)
O=C(COCc1cc(-c2ccco2)on1)NC1CCCCC1	none (no result: Lassa entry inh, Marburg entry inh)
CCOc1ccc2[nH]c(=O)c(CN(Cc3nnnn3Cc3ccco3)C3CCCCC3)cc2c1	Lassa entry inh inconclusive, Marburg entry inh 10µM
CC(=O)OC1CC2C(C)(C)C=CC(=O)[C@@]2(C)C2CC[C@@]3(C)C(c4ccoc4)OC(=O)C4OC43[C@]12C (some centres not stated)	none (no result: Lassa entry inh, Marburg entry inh, HCMV antiviral)
Cc1ccc2ccc3cc(C(=O)Nc4ccc(C)c(F)c4)nc3c2[nH]1	Lassa entry inh inconclusive, HCMV antiviral -75.6 (no result: Marburg entry inh)
C[C@H](NS(=O)(=O)OCC(Cl)(Cl)Cl)C1CC1c1ccccc1 (some centres not stated)	HCMV antiviral inconclusive (no result: Lassa entry inh, Marburg entry inh)
O=C1NC(=S)N/C1=C/c1cccc([N+](=O)[O-])c1	none
CC(=O)N1CCN(Cc2nc(-c3cccc(Cl)c3)no2)CC1	none
NS(=O)(=O)c1ccc(N/N=C/c2ccccn2)c([N+](=O)[O-])c1	Lassa entry inh inconclusive, Marburg entry inh inconclusive, HCMV antiviral -63.6
COc1cccc2cc(-c3cc(=O)oc4ccc(O)cc34)oc12	none (no result: Lassa entry inh, Marburg entry inh)
COc1ccc(-c2nc(SCC(=O)N3CCC(C)CC3)n[nH]2)cc1	Lassa entry inh 3.2µM (no result: Marburg entry inh)
CCCCN(CCCC)CCNC(=O)CN1C(=O)CSc2ccc(S(=O)(=O)N3CCCCC3)cc21	HCMV antiviral inconclusive (no result: Marburg entry inh)
COc1ccc2c(C)cc(Sc3nnnn3-c3ccccc3)nc2c1	Lassa entry inh 0.794µM, HCMV antiviral -101.0
CC(C)(C)OC(=O)N[C@H](Cc1ccccc1)C(=O)N1CCC[C@@H]1C(=O)O	HCMV antiviral -80 (no result: Lassa entry inh, Marburg entry inh)
Cc1cccc(C)c1NC(=O)C1=C(O)c2ccccc2N(C)S1(=O)=O	Marburg entry inh inconclusive
COc1ccc(C(=O)Nn2cnc3ccccc3c2=O)cc1[N+](=O)[O-]	none (no result: Lassa entry inh, Marburg entry inh)
CCN(CC)CCSc1nnc2c3cc(C)ccc3n(Cc3ccccc3)c2n1	Lassa entry inh inconclusive, Marburg entry inh inconclusive, HCMV antiviral -84.7
Cc1ccc(C(=O)N2CCN(C34CC5CC(CC(C5)C3)C4)CC2)o1	HCMV antiviral -82 (no result: Lassa entry inh, Marburg entry inh)
Cn1c(=O)c2c(nc(NCCNC(=O)c3ccco3)n2Cc2ccc(Cl)cc2Cl)n(C)c1=O	Lassa entry inh inconclusive, HCMV antiviral -73.8
O=S(=O)(c1ccc(NC(=S)NCc2ccncc2)cc1)N1CCCCC1	Marburg entry inh inconclusive, HCMV antiviral -65
O=C(NC(=S)Nc1ccc(N2CCOCC2)cc1)c1ccc(Cl)cc1	FMDV antiviral inconclusive, Marburg entry inh inconclusive
CCOc1ccc(S(=O)(=O)Nc2ccc3c(c2)CCCN3S(=O)(=O)c2ccc(C)cc2)cc1	Lassa entry inh inconclusive, HCMV antiviral -65 (no result: Marburg entry inh)
COC(=O)c1sccc1S(=O)(=O)N(CC(=O)Nc1cc(C)ccc1C)c1ccc(C)c(C)c1	Lassa entry inh inconclusive (no result: Marburg entry inh)
CCN1CCN(Cc2ccc(NC(=O)c3ccc(C)c(NC(=O)c4c[nH]c5cc(C(F)(F)F)ccc5c4=O)c3)cc2C(F)(F)F)CC1	FMDV antiviral inconclusive, HCMV antiviral -98.4 (no result: Lassa entry inh, Marburg entry inh)
O=C(NC(=S)/C(=C1\CCCCCN1)[N+](=O)[O-])c1ccccc1	FMDV antiviral 13µM, Lassa entry inh inconclusive, Marburg entry inh inconclusive (no result: HCMV antiviral)
COc1ccc(NC(=O)CSCC(=O)N(C)CC(=O)Nc2c(C)cccc2C)cc1	HCMV antiviral -102.0 (no result: Lassa entry inh, Marburg entry inh)
COc1cccc2c1C(=O)c1c(O)c3c(c(O)c1C2=O)C[C@@](O)(C(=O)CO)C[C@@H]3O[C@H]1C[C@H](N)[C@H](O)[C@H](C)O1	FMDV antiviral inconclusive, Lassa entry inh 0.37µM, Marburg entry inh 0.73µM, HCMV antiviral -98
CCN(CC)c1cc(C)c2cc(NC(=O)c3cccc(F)c3)ccc2n1	Marburg entry inh inconclusive, HCMV antiviral inconclusive
Cc1cc(Cl)ccc1NC(=O)CN1CCCC1	Lassa entry inh inconclusive
COc1cccc(C2CC(=O)NC(SC)=C2C#N)c1 (configuration not stated)	none (no result: Lassa entry inh, Marburg entry inh)
COc1ccc(Cc2nnc(N=Nc3c(O)[nH]c4ccc(Br)cc34)[nH]c2=O)cc1	none
Cc1cc(NC(=O)NCc2ccccc2)c(=O)n(Cc2ccccc2F)c1	none (no result: Lassa entry inh, Marburg entry inh)
O=C(Nc1ccc(Oc2cccnc2)cc1)c1ccccc1Cl	HCMV antiviral inconclusive
Brc1ccc2ncnc(NCc3ccccc3)c2c1	FMDV antiviral inconclusive, Lassa entry inh inconclusive, Marburg entry inh inconclusive, HCMV antiviral -96
CCc1ccc(C(=O)OCC(=O)c2c(N)n(CC(C)C)c(=O)n(C)c2=O)cc1	FMDV antiviral inconclusive, Lassa entry inh inconclusive, Marburg entry inh inconclusive, HCMV antiviral -65
COc1ccccc1C(=O)Nc1ccc2ccccc2c1	Lassa entry inh inconclusive, Marburg entry inh inconclusive
COc1cccc(-c2nnc3n2N=C(c2cc(OC)ccc2OC)CS3)c1	Lassa entry inh inconclusive, Marburg entry inh inconclusive, HCMV antiviral -62
CCOC(=O)c1ccc(Oc2nc(C)nc3c2oc2ccccc23)cc1	none (no result: Marburg entry inh)
COCCNC(=O)C1CCCN(Cc2ccc(C(C)C)cc2)CC1 (configuration not stated)	none (no result: Lassa entry inh, Marburg entry inh)
CC(=O)OC[C@H]1O[C@@H](n2ncc(=O)[nH]c2=O)[C@H](OC(C)=O)[C@@H]1OC(C)=O	Lassa entry inh 0.73µM, Marburg entry inh inconclusive (no result: HCMV antiviral)
CCOC(=O)[C@]12Cc3cc(OC)ccc3[C@H]1N(C(C)C)C(=O)c1cc(OC)ccc12	FMDV antiviral 15.8µM, HCMV antiviral -100.0 (no result: Lassa entry inh, Marburg entry inh)
Cc1nonc1NC(=O)CSc1nc2ccccc2[nH]1	Lassa entry inh inconclusive
CCC(Oc1ccccc1)C(=O)Nc1ccccc1C(=O)N1CCCCC1 (configuration not stated)	FMDV antiviral inconclusive, Lassa entry inh inconclusive, Marburg entry inh 11µM
O=C(/C=C/c1ccccc1)CC(O)(c1ccccc1)C(F)(F)F (configuration not stated)	Lassa entry inh inconclusive, Marburg entry inh inconclusive, HCMV antiviral -102 (no result: FMDV antiviral)
Clc1ccc(-c2csc3ncnc(N4CCc5ccccc5C4)c23)cc1	FMDV antiviral inconclusive
COc1cc2c(c(OC)c1OC)-c1ccc(O)cc1[C@@H](NC(C)=O)CC2	HCMV antiviral -78.4 (no result: Lassa entry inh, Marburg entry inh)
COc1ccc(CN2[C@@H](CC(C)=O)c3ccc(/C=C/C(C)=O)cc3S2(=O)=O)cc1	FMDV antiviral 31.6µM (no result: Lassa entry inh, Marburg entry inh)
Cc1ccc([C@H]2C[C@]34CNS(=O)(=O)[C@H]3C[C@H]2O4)cc1	none (no result: FMDV antiviral, Lassa entry inh, Marburg entry inh)
Cc1nc2ccc(NC(=O)c3ccccc3)cc2c(=O)n1Cc1ccc(F)cc1	FMDV antiviral 28µM, HCMV antiviral -73 (no result: Lassa entry inh, Marburg entry inh)
O=[N+]([O-])c1ccc(Cl)c(C[n+]2cccc3ccccc32)c1	none (no result: Lassa entry inh, Marburg entry inh)
Nc1ncnc2c1ncn2[C@@H]1O[C@H](CNC(=O)[C@@H](N)COCc2ccccc2)[C@@H](O)[C@H]1O	none (no result: Lassa entry inh, Marburg entry inh, HCMV antiviral)
